From PubChem BioAssay
An excerpt weighted towards active compounds, which were near 3% of everything screened.
FadD28 FP inh: inhibitors of FadD28 bisubstrate probe binding, primary screen, biochemical, fluorescence polarization, single point | Mycobacterium tuberculosis FadD28 fatty-acid-AMP ligase | inhibition, % at 12.5 µM | hit rate 0.22% among 360,000; in the data active = inhibition above about 8.5%, passing the limit was not always enough
Rv3671c protease: Rv3671c serine protease inhibitors, primary screen, biochemical, fluorescence polarization, M. tuberculosis H37Rv | inhibition, % at 5.96 µM | hit rate 0.048% among 320,000 | P9WHR9; in the data active = inhibition above about 38%;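 also: extracellular domain of Rv3671c used as enzyme; 0% = enzyme with DMSO and 100% = no enzyme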
Target sequence (P9WHR9 whole entry, looked up, the tested form may be a part): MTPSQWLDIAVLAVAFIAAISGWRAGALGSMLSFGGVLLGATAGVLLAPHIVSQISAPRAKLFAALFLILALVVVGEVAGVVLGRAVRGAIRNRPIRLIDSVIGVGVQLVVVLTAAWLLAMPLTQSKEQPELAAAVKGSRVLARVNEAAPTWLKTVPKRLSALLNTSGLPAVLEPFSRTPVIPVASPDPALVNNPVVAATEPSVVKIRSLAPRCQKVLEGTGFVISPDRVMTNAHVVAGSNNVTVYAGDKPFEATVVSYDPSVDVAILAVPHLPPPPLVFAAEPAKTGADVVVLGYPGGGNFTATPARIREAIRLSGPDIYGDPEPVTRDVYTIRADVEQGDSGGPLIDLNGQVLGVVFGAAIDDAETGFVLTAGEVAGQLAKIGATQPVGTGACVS
BioA inh: M. tuberculosis BioA enzyme inhibitors, primary screen, biochemical, plate reader, single point, HTS | 7,8-diaminopelargonic acid synthase BioA (Mycobacterium tuberculosis) | purified M. tuberculosis BioA enzyme | inhibition, % at 9.99 µM | hit rate 0.096% among 360,000; in the data active = inhibition above about 40%
GDH-TPI inh: GDH-TPI coupling enzyme inhibitors, primary screen, artefact control for M. tuberculosis FBA inhibitor project, biochemical, absorbance, full deck; inhibition, % at 4.8 µM; hit rate 1.2% among 360,000; GDH-TPI coupled enzyme counterscreen, NADH absorbance; in the data active = inhibition above about 30%;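 also: 0% = DMSO wells and 100% = wells lacking the enzyme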
FBA Mtb inh: Mtb FBA enzyme inhibitors, primary screen, biochemical, fluorescence, strain H37Rv. Fructose-bisphosphate aldolase (Mycobacterium tuberculosis (strain ATCC 25618 / H37Rv)), …. purified M. tuberculosis FBA, fluorescence read-out. inhibition, % at 1 µM. hit rate 2.3% among 360,000. AID 588726, 2011; in the data active = inhibition above about 27%;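 also: 0% = vehicle and 100% = reference inhibitor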
* hit, by the source's call.

Results for COCCN1C=C(C(=O)OC)C(c2ccc3c(c2)OCO3)C(C(=O)OC)=C1 ?
FadD28 FP inh: 0; Rv3671c protease: -1; BioA inh: 0; GDH-TPI inh: 12; FBA Mtb inh: 14

How did C[C@@H]1CCCCO[C@@H](CN(C)C(=O)Nc2ccccc2)[C@H](C)CN([C@H](C)CO)C(=O)c2cc(NC(=O)Nc3ccc(F)cc3)ccc2O1 do in these assays?
BioA inh: 0

What do the screens show for `COc1ccc(CCNC(=O)COC(=O)c2ccc(C)s2)cc1`?
FadD28 FP inh: -2; Rv3671c protease: -6; BioA inh: -1; GDH-TPI inh: -3; FBA Mtb inh: 2

How did Cc1[nH]ccc2c1[nH]c1cc(=O)ccc12 do in these assays?
FadD28 FP inh: 0; Rv3671c protease: -6; BioA inh: -1; GDH-TPI inh: 7; FBA Mtb inh: 167*

What do the screens show for `CCCn1nc(NS(=O)(=O)c2cccc3nonc23)c2cc3cccc(C)c3nc21`?
FadD28 FP inh: 9.9*; Rv3671c protease: 9; BioA inh: 5; GDH-TPI inh: 10; FBA Mtb inh: -1

Results for CC(=O)Nc1ccc(/C=N/Nc2nc3ccccc3[nH]2)cc1 ?
FadD28 FP inh: 0; Rv3671c protease: 10; GDH-TPI inh: 38*; FBA Mtb inh: -5

How did C[C@H]1CN([C@@H](C)CO)C(=O)c2cc(C#CC3CC3)cnc2O[C@@H]1CN(C)Cc1ccccn1 do in these assays?
BioA inh: -1

What do the screens show for `Cc1cc(NC(=O)c2cc(-c3ccc(C)c(C)c3)nc3ccccc23)no1`?
FadD28 FP inh: -4; Rv3671c protease: -25; BioA inh: -2; GDH-TPI inh: 4; FBA Mtb inh: 22

Results for Cc1ccc2[nH]c(=O)c3cc(C(=O)NCCC(C)C)sc3c2c1 ?
FadD28 FP inh: -2; BioA inh: 1; GDH-TPI inh: -3; FBA Mtb inh: 15

What do the screens show for `NS(=O)(=O)c1ccc(Nc2nc(-c3ccc(O)cc3O)cs2)cc1`?
FadD28 FP inh: 40*; Rv3671c protease: -3; GDH-TPI inh: 5; FBA Mtb inh: -2

What do the screens show for `C=C(C)n1c(=O)[nH]c2ccccc21`?
FadD28 FP inh: 1; Rv3671c protease: 9; BioA inh: 1; GDH-TPI inh: 7; FBA Mtb inh: 2

How did Cc1ccc(-n2nc3c4c(cccc4c2=O)-c2ccccc2-3)cc1 do in these assays?
FadD28 FP inh: 0; Rv3671c protease: -6; BioA inh: 0; GDH-TPI inh: 33*; FBA Mtb inh: 2

How did C[C@@H]1CN([C@@H](C)CO)S(=O)(=O)c2ccc(-c3cncnc3)cc2O[C@@H]1CN(C)C(=O)c1ccc2c(c1)OCO2 do in these assays?
BioA inh: 0

Results for O=C(N/N=C/c1ccc([N+](=O)[O-])o1)c1ccc(NS(=O)(=O)c2cccs2)cc1 ?
FadD28 FP inh: inconclusive; Rv3671c protease: -5; BioA inh: 4; GDH-TPI inh: 17; FBA Mtb inh: 8

How did C[C@@H]1CCCCO[C@H](CN(C)Cc2ccncc2)[C@H](C)CN([C@@H](C)CO)C(=O)c2cc(NC(=O)Cc3ccccc3)ccc2O1 do in these assays?
BioA inh: 3

Results for C=CCn1c(O)c(C=NCCN2CCOCC2)c(=O)[nH]c1=S ?
FadD28 FP inh: 0; Rv3671c protease: 1; BioA inh: 3; GDH-TPI inh: 48*; FBA Mtb inh: -3

Results for Cc1c(-c2cc(Br)ccc2O)nc2cc3c(cc2c1C)OCO3 ?
FadD28 FP inh: 29*; Rv3671c protease: -4; BioA inh: -3; GDH-TPI inh: 9; FBA Mtb inh: 0

Results for Cc1cc(=O)oc2cc(OC(=O)c3nn(C(C)C)c(=O)c4ccccc34)ccc12 ?
FadD28 FP inh: 0; Rv3671c protease: 1; GDH-TPI inh: 14; FBA Mtb inh: active

How did Fc1cccc(Cc2c(-c3cccc(Cl)c3)nc3c4ccccc4ccn23)c1 do in these assays?
FadD28 FP inh: -3; BioA inh: 2; FBA Mtb inh: 6

Results for Cc1ccccc1-n1c(O)c(/C=N/NC(=O)c2ccccc2O)c(=O)[nH]c1=S ?
FadD28 FP inh: 4; Rv3671c protease: -3; BioA inh: 3; GDH-TPI inh: 31*; FBA Mtb inh: 5

Results for Cc1c2c(n3c(nc4ccccc43)c1C#N)N(CCCN(C)C)CC2 ?
FadD28 FP inh: -1; Rv3671c protease: -1; GDH-TPI inh: 7; FBA Mtb inh: 141*
